Assay results as given in PubChem BioAssay AID651822 (The Scripps Research Institute Molecular Screening Center, 2012).
Hit rate of the full screen: of about 2,300 compounds, about 970 (42%) were called active. The set was probably picked from earlier hits. The list is a sample of the results. Unmarked numbers belong to inactive results. Rule as the data show it: active = inhibition above about 4.5%; inactive = the rest.

tested on: Methionine sulfoxide reductase A (Bos taurus); experiment: bovine MsrA inhibitors, retest, confirmation, biochemical, absorbance, HTS (AID 651822); details: purified bovine MsrA, absorbance read-out; at 15.5 µM; stronger effect = higher value;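 also: coupled to thioredoxin reductase with NADPH and selenocystamine and DMSO as substrate; 0% = vehicle only and 100% = full effect of reference inhibitor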

Compound | inhibition
CC(=O)Nc1ccc(/C=N/NC(=O)c2cccs2)cc1 | 3.39%
CC(=O)c1sc2nc(SCC(=O)N3CCCCC3)[nH]c(=O)c2c1C | 4.28%
CN(c1ccccc1)S(=O)(=O)c1ccc2[nH]c(=O)[nH]c2c1 | 9.47% (active)
COc1ccc(S(=O)(=O)c2c[nH]c(=S)[nH]c2=O)cc1Cl | 2.06%
CCN(CC)C(=O)c1sc(NC(=O)c2ccco2)c(C#N)c1C | 3.8%
COc1cc(C2C(C(=O)c3sc(C)nc3C)=C(O)C(=O)N2CCN(C)C)cc(OC)c1OC (centres undefined) | 9.08% (active)
CSc1ccc(/C=C2\NC(=O)NC2=O)cc1 | 3.93%
CCc1nnc(NS(=O)(=O)c2ccc(NC(=S)NC(=O)/C=C/c3cccs3)cc2)s1 | 4.14%
COc1cc2cc(C(=O)N/N=C/c3cccc(OC)c3OC)[nH]c2cc1OC | 5.26% (active)
Nc1nnnn1CC(=O)N/N=C/c1ccc(-c2cccc(Cl)c2)o1 | 3.45%
O=C(Oc1c(-c2ccco2)oc2ccccc2c1=O)c1cccnc1 | 4.83% (active)
O=C(O)c1cccc(NC(=S)N/N=C/c2c[nH]c3ccccc23)c1 | 5.97% (active)
COc1ccc(/C=N/n2nnnc2N)cc1OC | 2.84%
COc1ccc(/C=C2\SC(=O)N(CCC(=O)NC3CCS(=O)(=O)C3)C2=O)cc1 (centres undefined) | 5.86% (active)
Cc1ccc(S(=O)(=O)Nc2nc(C)cc(N/N=C/c3ccc(O)cc3)n2)cc1 | 4.89% (active)
Cc1occc1C(=O)N/N=C/c1ccc(-c2cccc([N+](=O)[O-])c2)o1 | 3.63%
CC(=O)c1ccc(N2CCN(CC(=O)Nc3ccccc3N3CCOCC3)CC2)cc1 | 1.04%
Cc1ccc(S(=O)(=O)N(C)c2ccc(OCC(=O)OCc3ccc(C#N)cc3)cc2)cc1 | 5.74% (active)
Cc1ccc(-c2ccc(/C=C(\C#N)C(N)=S)o2)c([N+](=O)[O-])c1 | 2.76%
Cc1oc2c(c1C(=O)N1CCOCC1)C(=O)c1ccccc1C2=O | 15.3% (active)
C(=N/Nc1cc(N2CCOCC2)nc(N2CCOCC2)n1)/c1ccccc1 | 2.4%
Cc1ccc(Cl)cc1-c1ccc(/C=N/n2cnnc2)o1 | 3.18%
CCOc1cc(/C=N/NC(=O)c2c(C)nc3ccc(Cl)cn23)ccc1O | 4.5%
O=C(N/N=C/c1ccc2c(c1)OCO2)c1ccc(Cn2cc([N+](=O)[O-])cn2)o1 | 4.56% (active)
CCc1nnc(NC(=O)/C=C/c2ccc(C)o2)s1 | 6.27% (active)

Compound | inhibition
O=C1/C(=C\Nc2ccccc2)CCN1c1ncccn1 | 6.98% (active)
COc1ccc(OC)c(C2C3=C(N=c4s/c(=C\c5cccc(O)c5)c(=O)n42)c2ccccc2CC3)c1 (centres undefined) | 3.18%
O=C(N/N=C/c1ccco1)c1ccc(C(=O)N/N=C/c2ccco2)o1 | 10.6% (active)
NC(=O)c1ccc(Nc2ccc3c(c2)CCC3)c([N+](=O)[O-])c1 | 12% (active)
Cc1cccc(-n2c(O)c(C=Nc3ccccc3N)c(=O)[nH]c2=O)c1 | 3.07%
CCOC(=O)C/C(C)=N\Nc1ccc([N+](=O)[O-])cc1[N+](=O)[O-] | 9.34% (active)
O=C(CNC(=O)c1cccnc1)N/N=C/c1cc(Br)c(O)c(Br)c1 | 4.48%
CCn1cc(/C=C(\NC(=O)c2ccc(C)cc2)C(=O)NCCN2CCOCC2)c2ccccc21 | 1.62%
O=C(O)c1ccc(N/N=C/c2cn(-c3ccccc3)nc2-c2cccs2)cc1 | 5.22% (active)
COCCNC(=S)N/N=C/c1c(C)[nH]c2ccccc12 | 4.03%
S=c1[nH]nc(-c2ccccc2)n1/N=C/c1c[nH]c2ccccc12 | 2.93%
Cc1ccc(N2C(=O)CN=C2Nc2nc(C)cc(C)n2)cc1 | 4.56% (active)
CC(=O)N1N=C(c2ccncc2)OC1(Cc1ccccc1)Cc1ccccc1 | 9.69% (active)
CCOc1ccc(/C=C(/C#N)c2nnc(N3CCOCC3)n2-c2ccccc2)cc1OC | 2.86%
Cc1c(C(=O)N2CCCc3ccccc32)oc2ccccc12 | 7.55% (active)
CCOc1cc(/C=C2\SC(N3CCCCC3)=NC2=O)ccc1O | 2.79%
O=C(O)c1ccc(N/N=C/c2ccc3ncccc3c2)cc1 | 7.49% (active)
CCOC(OCC)c1ccc(/C=C\c2nccc(N)n2)cc1 | 3.39%
COc1ccccc1-c1n[nH]c2c1[C@H](C)CC[C@H]2C(C)C | 8.12% (active)
Cc1c(C=O)c2ccccn2c1C(=O)c1ccncc1 | 4.31%
COc1ccc(C2/C(=C(/O)c3ccccc3)C(=O)C(=O)N2C)c(OC)c1 (centres undefined) | 1.16%
Cc1ccccc1C(CC(=O)c1cccs1)C(C#N)C#N (centres undefined) | 2.52%
O=C(CNC(=O)C1COc2ccccc2O1)N/N=C/c1cc(Br)c(O)c(Br)c1 (centres undefined) | 7.08% (active)
Cc1cc(C(=O)N/N=C/c2ccc(N3CCOCC3)cc2)c(C)o1 | 3.45%
O=Cc1cn(-c2ccccc2)nc1-c1ccccn1 | 5.38% (active)

Compound | inhibition
O=C(Nc1cccc(F)c1)c1coc(=O)c(Br)c1 | 4.61% (active)
COc1ccc(C2=NS(=O)(=O)N(C)C(C(=O)N3CCCCC3)=C2)cc1 | 3.33%
COc1ccc(/C=N\NC(=O)c2sc(N)nc2C)cc1OC | 6.13% (active)
Oc1ccc(/C=N/Nc2ccc(C(F)(F)F)cn2)cc1O | 4.15%
O=C(Nc1ccc(C(=O)O)cc1)/C(=C/c1ccc([N+](=O)[O-])cc1)NC(=O)c1ccccc1 | 2.84%
Cc1ccc(CC2(C)C(=O)Nc3ccc(OC(F)(F)F)cc32)cc1 (centres undefined) | 8.12% (active)
COC(=O)/C(C#N)=C/c1occc1C | 4.58% (active)
Cc1cc(C(=O)N/N=C/c2ccc(O)c([N+](=O)[O-])c2)c(C)n1-c1ccc(F)cc1 | 4.12%
CC1CCCCN1S(=O)(=O)c1ccc(C(=O)Nc2nnc(-c3cccs3)o2)cc1 (centres undefined) | 2.45%
COc1ccc(C(=O)CSc2nc(C)cc(C)n2)cc1[N+](=O)[O-] | 7.55% (active)
Cc1ccc(N2CCN(C3=NC(=O)/C(=C\c4cccs4)S3)CC2)cc1 | 1.26%
COc1ccc(-c2ccc(Nc3ccc(S(=O)(=O)N4CCCC4)cc3)nn2)cc1OC | 4.64% (active)
CC(=O)c1ccc(N2CCN(C(=O)c3ccc4nc[nH]c4c3)CC2)cc1 | 3.02%
O=C(Cc1ccccn1)c1ccc(O)cc1O | 2.96%
COc1ccc(/C=C/C(=O)NC(=S)N2CCCC(C(N)=O)C2)cc1 (centres undefined) | 6.19% (active)
CC(Nc1ccc([N+](=O)[O-])cc1[N+](=O)[O-])c1ccccc1 (centres undefined) | 32.3% (active)
CCOc1ccc2[nH]c(C(=O)N/N=C/c3cccc(OC)c3OC)cc2c1 | 3%
Cc1n[nH]c(=O)nc1N/N=C/c1cccs1 | 3.61%
COc1ccccc1C(=O)N/C(=C/c1ccc2c(c1)OCO2)C(=O)Nc1cccc(C(=O)O)c1 | 3.23%
COc1ccc(/C=C/C(=O)Nc2cccnc2)cc1OC | 4.72% (active)
Cc1ccc(C(=O)N/N=C/c2sc(=O)n(Cc3cccc(C(=O)O)c3)c2Cl)cc1 | 6.35% (active)
CS(=O)(=O)c1ccc2nc(NC(=O)c3ccc(Cl)nc3)sc2c1 | 4.5%
Clc1cccc(-c2nc3nc4ccccc4nc3n2Cc2ccco2)c1 | 1.65%
O=C(N/N=C/C=C/c1ccco1)c1cccs1 | 7.55% (active)
C=CCNC(=S)N/N=C/c1ccc(C)s1 | 5.29% (active)

Compound | inhibition
COc1ccc(/C=C2\N=C3CCCN3C2=O)cc1 | 2.42%
COc1ccc(/C=N/Nc2cc(N3CCOCC3)nc(C)n2)c(OC)c1 | 5.31% (active)
CCOC(=O)C(C)n1cnc2scc(-c3ccc(C)c(C)c3)c2c1=O (centres undefined) | 5.16% (active)
CCCc1nc(SCC(=O)N2CCCC2)c2c(=O)n(C)c(=O)n(C)c2n1 | 4.83% (active)
O=S1(=O)N=C(N(CCO)/N=C/c2ccccc2F)c2ccccc21 | 2.79%
CCOc1cc(/C=N/NC(=O)c2ccc(CSc3nncn3C)cc2)ccc1OCC(=O)N1CCOCC1 | 3.67%
CCOC(=O)c1c(C(C#N)C#N)cc(C)nc1C | 5.34% (active)
COc1ccc(CC(=O)c2ccc(O)cc2O)cc1OC | 4.03%
CC(N=Cc1nc(-c2ccccc2)oc1O)c1ccccc1 (centres undefined) | 3.02%
CN1CCN(CCC(=O)N/N=C/C=C2\N(C)c3ccccc3C2(C)C)CC1 | 4.4%
CC(C)Oc1c(Br)cc(Br)cc1/C=N/NC(N)=S | 6.46% (active)
Cc1cc(C)nc(S/C=C/C(=O)c2ccccc2)n1 | 4.29%
Cc1ccc(Nc2ccc(C(N)=O)cc2[N+](=O)[O-])cc1 | 5.43% (active)
CCN(CC)c1ccc(/C=N/NC(=O)CNC(=O)c2cccs2)cc1 | 3.57%
Cc1cccc2cc(C#N)c(N3CCCC3)nc12 | 7.09% (active)
Cc1ccc(/C=N/NC(=S)NC2CCCCC2)o1 | 4.23%
COc1cccc(C2=CC(=O)C[C@H](c3ccc(F)cc3)C2)c1OC | 1.12%
C/C(=N\Nc1ccc(S(N)(=O)=O)cc1[N+](=O)[O-])c1cccs1 | 1.79%
CC(/C=N/NC(=O)c1ccncc1)=C\c1ccco1 | 6.11% (active)
COc1ccc(/C=C(/NC(=O)c2ccco2)C(=O)Nc2ccc(C(C)=O)cc2)cc1 | 5.97% (active)
CNC(=O)/C(=C\C=C\c1ccccc1)NC(=O)c1ccc([N+](=O)[O-])cc1 | 4.89% (active)
CC(=O)Nc1ccc(S(=O)(=O)Oc2ccc(/C=N/N=C3/NC(=O)C(CC(=O)O)S3)cc2)cc1 (centres undefined) | 2.79%
COc1cccc(/C(C)=N/Nc2ncc(Cl)cc2Cl)c1 | 5.95% (active)
NC(=S)N/N=C/c1ccc([N+](=O)[O-])cc1 | 4.55% (active)
